Measured values: the supplement of paper PMC11732987, “Enantioselective OTUD7B fragment discovery through chemoproteomics screening and high-throughput optimisation” (Communications Chemistry, 2025)
A number with no mark means an inactive call.

compound: ClCC(=O)N1CCC(CC#N)C1; test: log2 ratio of Biotin-Ahx-Ub-VS probe labelling (compound/DMSO); higher = less target engagement, active = hit call of the paper (q ≤ 0.05, log2 ratio ≤ -1); details: compound concentration: 50uM; treatment time: 3 h
Experimental: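 Round 2 competitive ABPP in HEK293T lysate. Purified HTC-D2B compounds were tested at 50 and 200 µM for 3 h, followed by Biotin-Ahx-Ub-VS enrichment and diaPASEF LC-MS/MS. Values are the average log2 ratio (compound/DMSO) from an unpaired t-test (n=3 treated, n=26 DMSO).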

Sequence of UniProt P09936 (P09936 whole entry, looked up): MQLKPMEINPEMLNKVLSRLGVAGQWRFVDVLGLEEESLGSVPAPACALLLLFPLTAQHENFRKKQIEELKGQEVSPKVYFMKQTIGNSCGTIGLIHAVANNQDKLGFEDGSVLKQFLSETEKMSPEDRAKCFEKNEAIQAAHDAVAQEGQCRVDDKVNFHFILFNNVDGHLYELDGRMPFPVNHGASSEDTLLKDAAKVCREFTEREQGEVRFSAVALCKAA
Sequence of UniProt Q9UPT9 (Q9UPT9 whole entry): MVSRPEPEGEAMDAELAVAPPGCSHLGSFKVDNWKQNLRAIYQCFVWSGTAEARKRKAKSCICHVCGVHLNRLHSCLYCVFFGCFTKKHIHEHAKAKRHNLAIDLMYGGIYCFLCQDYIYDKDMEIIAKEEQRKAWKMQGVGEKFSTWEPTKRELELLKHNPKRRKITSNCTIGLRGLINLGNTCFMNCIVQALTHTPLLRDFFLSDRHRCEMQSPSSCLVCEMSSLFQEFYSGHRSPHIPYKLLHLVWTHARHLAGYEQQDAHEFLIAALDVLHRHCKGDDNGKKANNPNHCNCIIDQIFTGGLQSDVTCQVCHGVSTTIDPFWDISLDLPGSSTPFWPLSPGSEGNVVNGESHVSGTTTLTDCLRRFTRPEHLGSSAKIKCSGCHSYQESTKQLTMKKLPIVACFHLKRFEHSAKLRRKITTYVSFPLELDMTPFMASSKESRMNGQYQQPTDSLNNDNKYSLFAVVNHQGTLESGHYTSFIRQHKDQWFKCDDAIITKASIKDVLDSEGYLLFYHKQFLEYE
Sequence of UniProt O00303 (O00303 whole entry): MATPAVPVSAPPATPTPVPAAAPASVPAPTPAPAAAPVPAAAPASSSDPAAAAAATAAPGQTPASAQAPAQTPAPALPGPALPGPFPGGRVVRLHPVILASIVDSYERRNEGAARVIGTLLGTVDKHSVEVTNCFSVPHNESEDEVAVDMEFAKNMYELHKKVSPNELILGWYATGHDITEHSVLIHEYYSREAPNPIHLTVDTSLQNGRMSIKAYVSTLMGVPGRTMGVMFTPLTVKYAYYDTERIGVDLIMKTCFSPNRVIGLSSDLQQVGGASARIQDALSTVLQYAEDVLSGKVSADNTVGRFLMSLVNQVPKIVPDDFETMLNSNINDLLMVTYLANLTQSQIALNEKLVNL
Sequence of UniProt P62068 (P62068 whole entry): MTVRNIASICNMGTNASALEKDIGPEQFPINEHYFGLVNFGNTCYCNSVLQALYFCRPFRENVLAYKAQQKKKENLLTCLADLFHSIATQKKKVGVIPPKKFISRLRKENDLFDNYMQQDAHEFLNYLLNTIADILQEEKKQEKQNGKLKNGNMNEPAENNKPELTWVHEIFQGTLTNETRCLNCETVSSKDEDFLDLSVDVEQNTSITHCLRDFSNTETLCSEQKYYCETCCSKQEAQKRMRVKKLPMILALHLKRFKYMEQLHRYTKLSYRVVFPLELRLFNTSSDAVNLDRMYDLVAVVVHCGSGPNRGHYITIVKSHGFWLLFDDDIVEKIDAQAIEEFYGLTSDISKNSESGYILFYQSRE
Sequence of UniProt P15374 (P15374 whole entry): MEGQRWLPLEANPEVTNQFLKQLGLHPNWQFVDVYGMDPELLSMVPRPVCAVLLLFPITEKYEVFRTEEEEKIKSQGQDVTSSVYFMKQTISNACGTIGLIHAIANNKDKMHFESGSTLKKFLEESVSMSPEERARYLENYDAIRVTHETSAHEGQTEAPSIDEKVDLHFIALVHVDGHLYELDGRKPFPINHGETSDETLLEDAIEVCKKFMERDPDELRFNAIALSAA
Sequence of UniProt Q9H9J4 (Q9H9J4 whole entry): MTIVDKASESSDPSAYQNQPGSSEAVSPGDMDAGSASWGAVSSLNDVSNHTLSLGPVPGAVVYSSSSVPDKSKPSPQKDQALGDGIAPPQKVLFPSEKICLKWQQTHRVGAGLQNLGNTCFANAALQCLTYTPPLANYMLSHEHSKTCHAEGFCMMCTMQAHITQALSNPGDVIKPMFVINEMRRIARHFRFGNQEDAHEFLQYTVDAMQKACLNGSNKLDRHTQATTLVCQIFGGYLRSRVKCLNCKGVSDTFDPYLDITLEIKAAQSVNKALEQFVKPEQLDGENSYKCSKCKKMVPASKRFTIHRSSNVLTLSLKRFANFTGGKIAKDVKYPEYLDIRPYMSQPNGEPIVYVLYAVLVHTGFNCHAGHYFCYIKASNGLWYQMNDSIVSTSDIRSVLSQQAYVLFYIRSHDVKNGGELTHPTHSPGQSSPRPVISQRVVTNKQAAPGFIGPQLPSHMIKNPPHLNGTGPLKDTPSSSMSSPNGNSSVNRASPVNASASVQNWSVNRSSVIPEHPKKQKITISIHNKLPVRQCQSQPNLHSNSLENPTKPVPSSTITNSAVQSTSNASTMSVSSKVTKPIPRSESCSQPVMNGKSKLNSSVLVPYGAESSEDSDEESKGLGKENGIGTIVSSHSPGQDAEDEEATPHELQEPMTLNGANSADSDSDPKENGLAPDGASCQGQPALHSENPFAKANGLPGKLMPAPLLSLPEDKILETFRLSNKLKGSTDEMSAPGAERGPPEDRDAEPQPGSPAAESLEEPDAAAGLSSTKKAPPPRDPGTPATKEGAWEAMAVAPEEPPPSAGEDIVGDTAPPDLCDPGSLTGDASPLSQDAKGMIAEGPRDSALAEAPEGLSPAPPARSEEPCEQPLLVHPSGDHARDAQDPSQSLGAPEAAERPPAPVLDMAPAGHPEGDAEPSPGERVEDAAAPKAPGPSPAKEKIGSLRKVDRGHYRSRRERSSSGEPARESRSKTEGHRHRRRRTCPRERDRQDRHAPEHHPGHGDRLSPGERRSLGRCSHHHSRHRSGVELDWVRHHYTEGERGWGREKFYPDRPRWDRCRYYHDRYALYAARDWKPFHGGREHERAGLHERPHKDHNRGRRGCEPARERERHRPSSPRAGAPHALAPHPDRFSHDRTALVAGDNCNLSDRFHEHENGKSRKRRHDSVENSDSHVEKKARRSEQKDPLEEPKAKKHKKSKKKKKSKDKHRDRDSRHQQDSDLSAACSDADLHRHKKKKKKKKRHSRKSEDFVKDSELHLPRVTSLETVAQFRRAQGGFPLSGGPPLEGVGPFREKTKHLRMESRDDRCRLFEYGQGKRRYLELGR
Sequence of UniProt P54578 (P54578 whole entry): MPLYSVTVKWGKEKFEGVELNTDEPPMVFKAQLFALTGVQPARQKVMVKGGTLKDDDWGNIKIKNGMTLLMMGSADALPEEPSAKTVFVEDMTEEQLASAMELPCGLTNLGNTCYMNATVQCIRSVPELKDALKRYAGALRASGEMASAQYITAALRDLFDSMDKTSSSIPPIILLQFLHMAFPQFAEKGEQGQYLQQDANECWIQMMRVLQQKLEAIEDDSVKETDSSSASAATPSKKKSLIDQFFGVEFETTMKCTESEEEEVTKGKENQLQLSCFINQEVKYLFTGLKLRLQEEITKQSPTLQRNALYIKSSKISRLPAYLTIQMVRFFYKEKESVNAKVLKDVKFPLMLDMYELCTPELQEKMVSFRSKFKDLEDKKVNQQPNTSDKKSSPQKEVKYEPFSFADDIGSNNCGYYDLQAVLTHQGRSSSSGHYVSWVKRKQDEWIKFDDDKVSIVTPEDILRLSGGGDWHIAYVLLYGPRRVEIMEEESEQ
Sequence of UniProt Q9Y5K5 (Q9Y5K5 whole entry): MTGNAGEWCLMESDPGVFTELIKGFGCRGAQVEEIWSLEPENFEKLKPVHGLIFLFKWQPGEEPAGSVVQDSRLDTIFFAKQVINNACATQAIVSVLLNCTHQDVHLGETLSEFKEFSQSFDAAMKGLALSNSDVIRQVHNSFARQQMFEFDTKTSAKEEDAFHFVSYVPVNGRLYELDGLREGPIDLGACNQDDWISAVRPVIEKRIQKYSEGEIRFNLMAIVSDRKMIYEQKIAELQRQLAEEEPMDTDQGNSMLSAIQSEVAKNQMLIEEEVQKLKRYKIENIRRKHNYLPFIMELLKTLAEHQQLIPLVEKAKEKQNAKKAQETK
Sequence of UniProt P45974 (P45974 whole entry): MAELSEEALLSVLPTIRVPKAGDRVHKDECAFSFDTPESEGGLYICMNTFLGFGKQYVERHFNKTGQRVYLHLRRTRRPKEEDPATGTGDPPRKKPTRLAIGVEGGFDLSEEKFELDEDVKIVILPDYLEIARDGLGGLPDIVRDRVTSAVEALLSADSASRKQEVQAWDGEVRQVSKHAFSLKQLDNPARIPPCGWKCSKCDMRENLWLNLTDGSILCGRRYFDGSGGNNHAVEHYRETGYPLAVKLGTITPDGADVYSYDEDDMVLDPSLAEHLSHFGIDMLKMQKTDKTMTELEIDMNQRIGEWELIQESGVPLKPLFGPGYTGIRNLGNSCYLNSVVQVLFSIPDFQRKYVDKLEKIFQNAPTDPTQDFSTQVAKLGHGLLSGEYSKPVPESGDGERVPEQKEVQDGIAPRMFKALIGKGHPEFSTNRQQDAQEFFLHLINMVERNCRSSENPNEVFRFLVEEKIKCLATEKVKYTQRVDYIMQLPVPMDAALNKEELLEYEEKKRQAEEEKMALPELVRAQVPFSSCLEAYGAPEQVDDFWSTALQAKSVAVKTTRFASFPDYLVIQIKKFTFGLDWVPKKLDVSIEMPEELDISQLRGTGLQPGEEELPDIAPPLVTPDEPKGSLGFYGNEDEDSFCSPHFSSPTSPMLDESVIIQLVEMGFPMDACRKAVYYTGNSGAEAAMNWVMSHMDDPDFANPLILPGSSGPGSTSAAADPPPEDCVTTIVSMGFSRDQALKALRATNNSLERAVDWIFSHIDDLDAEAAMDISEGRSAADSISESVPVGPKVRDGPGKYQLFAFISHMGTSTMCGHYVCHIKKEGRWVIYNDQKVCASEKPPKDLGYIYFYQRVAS

Row | Target | log2 ratio of Biotin-Ahx-Ub-VS probe labelling
1 | USP5 (UniProt P45974) | -0.0602
2 | UCHL5 (UniProt Q9Y5K5) | -0.227
3 | USP22 (UniProt Q9UPT9) | -0.132
4 | USP28 (UniProt Q96RU2) | -0.0624
5 | UCHL3 (UniProt P15374) | -0.263
6 | USP25 (UniProt Q9UHP3) | -0.617
7 | USP46 (UniProt P62068) | -0.14
8 | UCHL1 (UniProt P09936) | -0.297
9 | USP16 (UniProt Q9Y5T5) | -0.133
10 | USP42 (UniProt Q9H9J4) | -0.0062
11 | PRPF8 (UniProt Q6P2Q9) | 0.045
12 | USP14 (UniProt P54578) | -0.25
13 | EIF3F (UniProt O00303) | -0.172
14 | USP10 (UniProt Q14694) | -0.155
15 | UniProt Q8TE49 | -0.317
16 | USP12 (UniProt O75317) | -0.0667
17 | USP4 (UniProt Q13107) | -0.106
18 | UniProt Q9UGI0 | -0.025
19 | USP24 (UniProt Q9UPU5) | -0.155
20 | OTUD4 (UniProt Q01804) | -0.19

same assay, conditions: compound concentration: 200uM; treatment time: 3 h

Row | Target | log2 ratio of Biotin-Ahx-Ub-VS probe labelling
21 | USP5 (UniProt P45974) | 0.0332
22 | UCHL5 (UniProt Q9Y5K5) | -0.17
23 | USP22 (UniProt Q9UPT9) | -0.153
24 | USP28 (UniProt Q96RU2) | -0.291
25 | UCHL3 (UniProt P15374) | -0.193
26 | USP25 (UniProt Q9UHP3) | -2.11 (active)
27 | USP46 (UniProt P62068) | -0.548
28 | UCHL1 (UniProt P09936) | -0.13
29 | USP16 (UniProt Q9Y5T5) | -0.669
30 | USP42 (UniProt Q9H9J4) | 0.221
31 | PRPF8 (UniProt Q6P2Q9) | -0.00376
32 | USP14 (UniProt P54578) | 0.0716
33 | EIF3F (UniProt O00303) | 0.14
34 | USP10 (UniProt Q14694) | -0.0316
35 | UniProt Q8TE49 | -0.54
36 | USP12 (UniProt O75317) | -0.647
37 | USP4 (UniProt Q13107) | 0.254
38 | UniProt Q9UGI0 | -0.16
39 | USP24 (UniProt Q9UPU5) | -0.576
40 | OTUD4 (UniProt Q01804) | -0.226
